Assay outcomes: PubChem, several laboratories
Hits are enriched below; roughly 3.1% of the tested compounds scored in any of these assays.
SSB-PriA inh = inhibitors of Klebsiella pneumoniae PriA binding to SSB C-terminal tail; AID 1272365; 430,000 compounds, 0.6% hits; inhibition, % at 33 µM; AlphaScreen SSBct-PriA binding, biotinylated peptide; in the data active = inhibition mostly above about 37%, no sharp cut-off; inactive = mostly below about 20%;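 note: plate controls were negative control peptide for no effect and reference peptide for full effect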
Bead autofluor = counter-screen for toxin protease inhibitors: compound fluorescence; compound autofluorescence counterscreen, microsphere flow cytometry; active compounds read high; fluorescence intensity (no concentration beside the values); 360,000 compounds, 3.1% hits; AID 624483; in the data active = fluorescence intensity above about 16000; inconclusive = no clear call, values can overlap the other calls
BoNT-A LC inh2 = blocks Botulinum neurotoxin A light chain protease; multiplex microsphere protease substrate cleavage, flow cytometry; 360,000 compounds, 0.17% hits; inhibition, % at 10 µM; note: plate controls were buffer without enzyme for full effect and enzyme alone for no effect
BoNT F protease = inhibitors of Botulinum neurotoxin F light chain protease; Multiplex microsphere protease cleavage assay, flow cytometry; inhibition, % at 10 µM; 360,000 compounds, 0.22% hits; in the data active = inhibition above about 35%, passing the limit was not always enough; inconclusive = no clear call, values can overlap the other calls; note: plate controls were buffer without enzyme for full effect and enzyme alone for no effect
Anthrax LF prot = anthrax lethal factor protease inhibition | inhibition, % at 10 µM | 360,000 compounds, 0.12% hits | multiplex microsphere protease cleavage assay, LF; note: plate controls were buffer without enzyme for full effect and enzyme alone for no effect
Target sequence (P15917 whole entry, looked up): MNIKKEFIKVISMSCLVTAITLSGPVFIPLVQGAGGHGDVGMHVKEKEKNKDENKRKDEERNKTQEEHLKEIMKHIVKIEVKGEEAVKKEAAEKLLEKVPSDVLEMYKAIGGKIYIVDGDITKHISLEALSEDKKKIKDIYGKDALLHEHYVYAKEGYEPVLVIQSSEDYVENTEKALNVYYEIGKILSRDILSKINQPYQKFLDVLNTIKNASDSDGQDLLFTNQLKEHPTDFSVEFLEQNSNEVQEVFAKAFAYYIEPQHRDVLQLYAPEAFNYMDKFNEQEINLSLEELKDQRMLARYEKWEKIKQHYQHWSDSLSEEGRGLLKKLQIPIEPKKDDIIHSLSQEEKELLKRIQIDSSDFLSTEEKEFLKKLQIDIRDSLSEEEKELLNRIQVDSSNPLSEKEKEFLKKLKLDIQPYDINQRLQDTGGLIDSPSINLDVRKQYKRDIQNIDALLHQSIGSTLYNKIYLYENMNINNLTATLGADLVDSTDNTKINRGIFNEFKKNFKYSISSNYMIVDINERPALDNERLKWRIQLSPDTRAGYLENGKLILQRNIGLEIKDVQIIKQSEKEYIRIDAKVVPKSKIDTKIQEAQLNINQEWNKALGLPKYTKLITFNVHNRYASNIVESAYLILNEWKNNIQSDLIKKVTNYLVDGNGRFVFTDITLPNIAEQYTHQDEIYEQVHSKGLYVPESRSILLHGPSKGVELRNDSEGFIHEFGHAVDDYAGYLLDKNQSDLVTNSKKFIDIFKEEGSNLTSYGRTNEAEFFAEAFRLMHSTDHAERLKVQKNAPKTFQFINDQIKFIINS
* marks the source's active call; other numbers are inactive results; ? = inconclusive; nt = no result given; ! = not confirmed by another sample. Cut-off read from the data, not from the text of the source, unless noted: active = inhibition above about 30%; inconclusive = no clear call, values can overlap the other calls; inactive = below that.

SMILES	SSB-PriA inh	Bead autofluor	BoNT-A LC inh2	BoNT F protease	Anthrax LF prot
CCOc1ccc(S(=O)(=O)NCC2CCN(C3CCCC3)CC2)cc1C	-2	nt	nt	nt	nt
O=C(CN1C(=O)COc2ccccc21)Nc1ccccc1	37	nt	nt	nt	nt
Cc1n[nH]c(C)c1CCC(=O)NC1CCC(Oc2ccccn2)CC1 (stereo unspecified)	-9	nt	nt	nt	nt
CN1/C(=C\C=C2/SC(=S)N(CC(=O)O)C2=O)C(C)(C)c2ccccc21	8	2717	7	-10	-1
CC1=NN(c2ccccc2)C(=O)/C1=C/c1cccs1	1	2428	0	3	-3
CC(=O)c1ccc(NC(=O)c2ccc3nc(-c4ccco4)c(-c4ccco4)nc3c2)cc1	-12	3806	14	?	5
CCn1nnc(NC(=O)CSc2ccc(Cl)cc2)n1	-18	24449*	-3	-4	-1
COc1cc(C(=O)OCC(C)=O)cc(NC(=O)c2ccco2)c1OC	-6	3307	0	-3	1
Cc1cc2cc(CNC(=O)c3cccc(F)c3)ccc2n1C	-6	nt	nt	nt	nt
CO/N=C(\c1ccccc1)c1cccnc1	nt	4201	0	56*	-1
CCOCCCn1c(=NC(C)=O)c(C(=O)OCC)cc2c(=O)n3ccccc3nc21	8	23789*!	-1	-9	-5
CCOC(=O)C1CCCN(Cc2ccccc2C)C1 (stereo unspecified)	-12	9955	-2	-8	-1
CN1CCN(c2nc(-c3ccco3)cc(C(F)(F)F)n2)CC1	0	17518*	-4	-4	-2
CCc1cccc2sc(N(CCCn3ccnc3)C(=O)c3ccco3)nc12	110*	nt	nt	nt	nt
Cc1oc(-c2ccc(Cl)cc2Cl)cc1C(=O)NC(C)C	-14	nt	nt	nt	nt
O=C1CCCC2=C1C(c1ccccc1)n1c(sc(=Cc3cccc(F)c3)c1=O)=N2 (stereo unspecified)	-11	nt	nt	nt	nt
Cc1ccc2c(c1)sc(=NC(=O)c1ccc([N+](=O)[O-])o1)n2C	7	nt	nt	nt	nt
C=C(C)CNC(=S)N/N=C(\C)c1ccc(-n2ccnc2)cc1	nt	19874*	-1	-2	0
CCOC(=O)Cc1[nH]nc2c1C(c1cc(OC)ccc1OC)C(C#N)=C(N)O2 (stereo unspecified)	-16	21991*	-4	-5	0
C[C@@H](C(=O)Nc1nccs1)N1C(=O)C2CC=CCC2C1=O (stereo partly specified)	-4	3580	0	8	-2
Cc1cccc(S(=O)(=O)NCC2(O)CCCC2)c1	-11	nt	nt	nt	nt
CCOC(=O)c1ccc(Nc2c(C#N)cnc3ccc(Cl)cc23)cc1	-10	nt	nt	nt	nt
CC1(C)CC(=O)C2=C(C1)OC(/N=C/N1CCCC1)=C(C#N)C2c1ccccc1 (stereo unspecified)	nt	5383	-1	-2	-1
CC(C)c1noc(-c2cccc(=O)n2CC(=O)Nc2ccccc2Cl)n1	-1	nt	nt	nt	nt
COc1ccccc1CNC(=O)C(=O)NCC(c1cccc2ccccc12)N1CCCC1 (stereo unspecified)	16	nt	nt	nt	nt
SMILES	SSB-PriA inh	Bead autofluor	BoNT-A LC inh2	BoNT F protease	Anthrax LF prot
CC1=CC(=C2C(=O)c3ccccc3C2=O)C=C(C)O1	-3	2431	8	3	4
O=C(Oc1c(CN2CCOCC2)cc(Cl)c2cccnc12)c1ccccc1Cl	47*	4442	-3	-1	-1
CCCN1CCCc2cc(CCNC(=O)C(=O)NCCc3ccccc3)ccc21	44	nt	nt	nt	nt
O=C(CSc1nc2c(sc(=S)n2-c2ccccc2)c(=O)[nH]1)NC1CCCCC1	1	nt	nt	nt	nt
Cc1c2c(nc3c(C(=O)NC4CC4)cnn13)CCCC2	3	21129*	5	6	-7
COc1ccc(CC(=O)NCc2ccccc2Cl)cc1S(=O)(=O)N1CCOCC1	-13	23297*	0	-1	1
Cc1cccc(-c2nnc3sc(-c4ccccc4)nn23)c1	3	9581	1	8	-3
Cc1c(C(=O)Nc2nc(-c3ccccn3)cs2)oc2ccccc12	69*	3014	0	-3	3
CN1CCc2[nH]c3ccc(C(=O)NN)cc3c2C1	-2	20838*	4	-2	-2
Oc1ccc(C=NNc2ccccn2)c(O)c1	95*	4090	0	-6	-4
C=CCCC1(C)NNc2nc(=O)c(C)nn21 (stereo unspecified)	98*	nt	nt	nt	nt
COc1cc(-c2nnc(COc3ccc4ccccc4c3)o2)cc(OC)c1OC	1	22472*	2	2	-1
O=C(Cn1ncccc1=O)N1CCN(c2ccc(-c3ccccn3)nn2)CC1	130*	nt	nt	nt	nt
CCOc1ccc(CCNc2nc3c(c(=O)n(C)c(=O)n3C)n2CC)cc1OCC	-2	16756*	?	-2	1
Cc1ccc(C(c2nnnn2C(C)(C)C)N2CCC(C)CC2)cc1 (stereo unspecified)	-13	20278*	2	4	-6
CCCNCCC1=CCCCC1	-3	nt	nt	nt	nt
O=c1c2ccccc2nc(-c2ccccc2)n1-c1cccnc1	-5	22832*	?	1	-3
O=C(Nc1nc(-c2ccccn2)cs1)c1ccc(N2CCOCC2)c([N+](=O)[O-])c1	92*	nt	nt	nt	nt
COc1cc([N+](=O)[O-])ccc1NC(=O)CCSc1ccc(F)cc1	11	nt	nt	nt	nt
CC(=NNc1nc2ccccc2[nH]1)c1ccc(N2CCOCC2)cc1	54*	nt	nt	nt	nt
CC(=O)Nc1ccc(OCC(O)Cn2cnc3ccccc32)cc1 (stereo unspecified)	-1	9717	1	2	-3
Cc1ccc(NC(=O)N(CCCN2CCOCC2)Cc2cccs2)cc1C	92*	4246	0	-4	-1
Cc1ccc(S(=O)(=O)N2CCCCC2CC(=O)Nc2ccc(F)c(C(F)(F)F)c2)cc1 (stereo unspecified)	-3	nt	nt	nt	nt
COc1cccc(OCc2nnc(SCC(=O)NCc3ccco3)n2CCc2ccccc2)c1	-7	20143*	1	2	-3
COc1ccccc1-c1csc(NC(=O)c2cc([N+](=O)[O-])cc([N+](=O)[O-])c2)n1	0	nt	nt	nt	nt
SMILES	SSB-PriA inh	Bead autofluor	BoNT-A LC inh2	BoNT F protease	Anthrax LF prot
CN(Cc1ccccc1)C(=O)CC(=O)N(C)Cc1ccccc1	1	3631	0	-33	-6
COc1ccc2c(n1)CCCN2	0	nt	nt	nt	nt
O=S(=O)(c1cccc2cccnc12)N1CCCSCC1CN1CCOCC1 (stereo unspecified)	-15	nt	nt	nt	nt
CCOc1ccc(C2SCC(=O)Nc3c2c(=O)[nH]n3C2CCCCCC2)cc1 (stereo unspecified)	-6	24510*	?	-8	-6
CC(=NNC(=S)Nc1ccc(C)cc1)c1ccccn1	26	3063	3	17	7
O=C(CSc1nccn1-c1ccc([N+](=O)[O-])cc1)Nc1ccc(Cl)c(Cl)c1	36*	nt	nt	nt	nt
CCOC(=O)c1c[nH]c(=O)n(C)c1=O	-18	nt	nt	nt	nt
Cc1ccc(C)c(NC(=O)CSc2nnc(CCCCCNC(=O)OC(C)(C)C)o2)c1	-3	26977*	-8	-15	-2
O=c1[nH]c(-c2ccccn2)nc2ccccc12	42*	2425	-1	-1	-1
Cc1ccc(C(=O)Oc2coc(CSc3nnc(NC(=O)C4CC4)s3)cc2=O)cc1	-26	2590	30*	0	-1
Cn1c2ccccc2c2ncn(Cc3ccco3)c(=O)c21	4	19514*	2	1	0
Cc1nc2sc3c(NCc4ccco4)ncnc3c2c2c1COC(C)(C)C2	7	3020	-1	0	5
CCOC(=O)C1CCN(CC(O)COc2ccc(C(=O)CC)cc2)CC1 (stereo unspecified)	2	22284*	0	-1	-3
CC(=NNc1ccccn1)c1ccc2c(c1)OCO2	-8	nt	nt	nt	nt
Cc1ccc(NC(=O)CN2C(=O)COc3ccc(C)cc32)nc1	-1	21570*	4	6	-2
O=[N+]([O-])c1ccccc1OCCCN1CCOCC1	-19	23944*	-2	-3	-2
